Data published in PubChem BioAssay (NCATS).
Unmarked numbers belong to inactive results. Results filed as inconclusive are left out. The source made the active and inactive calls. Unless noted, calls come from the whole dose curve; as a rule, active = well fitted curve in either direction with a large enough effect (not every such curve was filed as active); inconclusive = small, poorly fitted or top-dose-only effect, or another doubt; inactive = flat fitted curve, though single readings scatter.

Experiments:
[1] = biological target: Lysosomal acid glucosylceramidase (Homo sapiens) (UniProt P04062); assay: Glucocerebrosidase-p2 (AID 348; in the data active = potency below about 10 µM; note: potency is the fitted concentration of half-maximal effect); settings: purified GBA, blue fluorogenic substrate, 40 min
Sequence of Lysosomal acid glucosylceramidase (Homo sapiens) (P04062 whole entry, looked up): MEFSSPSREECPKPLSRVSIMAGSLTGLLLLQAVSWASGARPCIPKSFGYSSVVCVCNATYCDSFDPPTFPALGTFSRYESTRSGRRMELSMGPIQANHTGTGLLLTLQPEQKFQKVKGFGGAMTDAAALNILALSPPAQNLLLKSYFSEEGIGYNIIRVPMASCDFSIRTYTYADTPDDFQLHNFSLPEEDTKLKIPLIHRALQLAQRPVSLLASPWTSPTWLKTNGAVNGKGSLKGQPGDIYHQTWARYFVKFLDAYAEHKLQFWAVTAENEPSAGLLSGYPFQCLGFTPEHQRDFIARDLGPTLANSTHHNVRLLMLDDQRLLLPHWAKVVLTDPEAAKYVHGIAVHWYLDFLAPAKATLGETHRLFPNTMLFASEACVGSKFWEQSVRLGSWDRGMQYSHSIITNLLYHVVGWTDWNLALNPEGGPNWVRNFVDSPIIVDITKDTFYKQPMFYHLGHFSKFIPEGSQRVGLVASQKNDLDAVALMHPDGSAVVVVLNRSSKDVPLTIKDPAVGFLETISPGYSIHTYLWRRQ
In short: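 Normal human glucocerebrosidase (0.2 nM) with blue fluorogenic substrate (80 uM final) in citrate/phosphate pH 5.9 with 10mM sodium taurocholate, 0.01% tween-20; 40 min RT, NaOH/glycine stop; fluorescence Ex 365/Em 440; AC50 from a titration from 0.6 nM upwards.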

[2] = biological target: Cytochrome P450 1A2 (Homo sapiens) (UniProt P05177); assay: p450-cyp1a2 (AID 410; calls by dose curve; note: potency is the fitted concentration of half-maximal effect;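 for activity change, negative = inhibition: -100% = full effect of reference inhibitor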); settings: recombinant CYP1A2, luciferin-ME demethylation, luminescence; series mostly up to 11.4 µM
Sequence of Cytochrome P450 1A2 (Homo sapiens) (P05177 whole entry, looked up): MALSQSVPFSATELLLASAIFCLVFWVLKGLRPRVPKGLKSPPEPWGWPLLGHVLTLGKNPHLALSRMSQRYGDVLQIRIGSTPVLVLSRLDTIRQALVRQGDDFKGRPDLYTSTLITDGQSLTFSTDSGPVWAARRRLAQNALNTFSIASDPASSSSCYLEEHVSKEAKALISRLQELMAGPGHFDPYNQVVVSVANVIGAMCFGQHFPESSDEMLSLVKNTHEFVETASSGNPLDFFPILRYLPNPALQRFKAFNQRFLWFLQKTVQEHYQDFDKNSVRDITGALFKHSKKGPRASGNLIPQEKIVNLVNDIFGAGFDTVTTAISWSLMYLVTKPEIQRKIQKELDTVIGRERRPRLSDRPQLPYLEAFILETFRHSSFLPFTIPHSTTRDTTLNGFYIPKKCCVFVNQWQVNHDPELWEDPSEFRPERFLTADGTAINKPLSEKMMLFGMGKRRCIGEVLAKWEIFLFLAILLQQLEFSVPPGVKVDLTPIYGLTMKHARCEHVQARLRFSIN
In short: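 Luminescent demethylation readout: Luciferin-ME (100uM, equal to Km) turned over by 20nM CYP1A2 for 60 min at room temperature after NADPH regeneration addition, following 10 min compound preincubation. Normalization used 57 uM furafylline as full inhibition.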

[3] = NFAT Signaling Pathway (AID 444); settings: Jurkat NFAT-bla M1, carbachol, beta-lactamase ratio, 5 h; at 7.69 µM (top of the series) unless noted;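 note: carbachol stimulus at about its EC50 of 1 µM final; % is set by controls: 0 for no effect and ±100 for the full control effect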
In short: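 Read-out: CCF4 FRET ratio (460 nm/530 nm) after 1 h RT dye loading, used for %activity and AC50 from titration series. Cells: Jurkat NFAT-β-lactamase/M1 line, treated with compound plus 1 uM carbachol for 5 h, 37 °C.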

[4] = Stat Signaling Pathway (AID 446); settings: ME-180 SIE beta-lactamase reporter, IL-6 stimulated, 5 h; at 7.69 µM (top of the series) unless noted;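 note: ME-180 cervical cancer cells given 40 pM IL-6 alongside compound; SIE-controlled beta-lactamase reporter measured as 460/530 nm FRET emission ratio; % is set by controls: 0 for no effect and ±100 for the full control effect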
In short: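 Normalization used AC90 stimulation (300 pM IL-6) and AC90 inhibition (125 nM pan-JAK inhibitor at 40 pM IL-6). The underlying signal is SIE-driven beta-lactamase in ME-180 cells after 5 h IL-6 exposure with compound.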

[5] = biological target: Glucocorticoid receptor (Homo sapiens) (UniProt P04150); assay: GR-GFP Redistribution (AID 450;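 active = compounds whose dose series gives a full or clear partial fitted curve of increased nuclear translocation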; note: potency is the fitted concentration of half-maximal effect); settings: U2OS GR-GFP nuclear translocation, laser cytometry, 2 h
Sequence of Glucocorticoid receptor (Homo sapiens) (P04150 whole entry, looked up, the tested form may be a part): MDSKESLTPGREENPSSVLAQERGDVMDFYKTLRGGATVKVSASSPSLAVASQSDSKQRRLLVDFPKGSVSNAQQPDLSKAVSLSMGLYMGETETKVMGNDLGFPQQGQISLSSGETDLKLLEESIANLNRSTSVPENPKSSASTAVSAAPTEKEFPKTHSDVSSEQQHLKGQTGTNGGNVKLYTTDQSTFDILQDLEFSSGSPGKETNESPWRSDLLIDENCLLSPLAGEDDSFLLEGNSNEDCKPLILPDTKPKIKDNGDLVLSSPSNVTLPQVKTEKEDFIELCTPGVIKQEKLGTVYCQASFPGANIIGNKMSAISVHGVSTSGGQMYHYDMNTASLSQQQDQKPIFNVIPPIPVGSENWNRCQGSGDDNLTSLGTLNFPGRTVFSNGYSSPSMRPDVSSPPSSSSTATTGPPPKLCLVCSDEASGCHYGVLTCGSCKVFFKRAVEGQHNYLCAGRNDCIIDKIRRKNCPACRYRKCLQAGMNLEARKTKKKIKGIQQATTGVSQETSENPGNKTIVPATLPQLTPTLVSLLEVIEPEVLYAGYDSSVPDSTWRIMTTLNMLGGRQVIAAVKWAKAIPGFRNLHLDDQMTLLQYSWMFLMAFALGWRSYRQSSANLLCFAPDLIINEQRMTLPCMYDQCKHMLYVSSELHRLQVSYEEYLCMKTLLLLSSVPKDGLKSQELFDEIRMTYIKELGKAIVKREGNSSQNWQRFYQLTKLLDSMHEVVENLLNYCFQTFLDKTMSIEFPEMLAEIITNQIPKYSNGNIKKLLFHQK

[6] = biological target: Glucocorticoid receptor (Homo sapiens) (UniProt P04150); assay: GR-EFC Redistribution (AID 451; calls by dose curve; note: potency is the fitted concentration of half-maximal effect); settings: CHO-K1 GR-EFC translocation, beta-gal luminescence, 2 h
In short: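 Translocation of GR-ED fusion to nuclear EA restores b-gal, read by luminescence after 1 h room-temperature detection. Engineered CHO-K1 biosensor cells, 1,000/well, exposed 2 h at 37 C to titrations up to 46 uM final.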

[7] = biological target: Mitogen-activated protein kinase 10 (Mus musculus) (UniProt Q61831); assay: JNK3 AlphaScreen Assay (AID 530); settings: JNK3 lysate, c-Jun phosphorylation; series mostly up to 11.4 µM;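 note: kinase came from lysate of stimulated human HepG2 cells; signal reports phosphorylation of biotinylated GST-cJun 1-79 at Ser73 with 10 µM ATP; % is set by controls: 0 for no effect and ±100 for the full control effect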
In short: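 qHTS titrations with 15 min compound pre-incubation before adding ATP (10 uM final). Read-out: AlphaScreen of Ser73-phosphorylated biotin-GST-cJun using HepG2 lysate JNK3 activated by IL-1β and TNFα.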

[8] = biological target: 3',5'-cyclic-AMP phosphodiesterase 4B (Homo sapiens) (UniProt Q07343); assay: qHTS Assay for Inhibitors of PDE-IV (AID 607; active = well fitted activation curve with a large enough effect in the main read-out, with a control signal flat, not every such curve was filed as active; note: % of control where 0% means no effect); settings: HEK293 ACTOne CNG channel cells, membrane potential fluorescence; series mostly up to 22.9 µM
Sequence of 3',5'-cyclic-AMP phosphodiesterase 4B (Homo sapiens) (Q07343 whole entry, looked up): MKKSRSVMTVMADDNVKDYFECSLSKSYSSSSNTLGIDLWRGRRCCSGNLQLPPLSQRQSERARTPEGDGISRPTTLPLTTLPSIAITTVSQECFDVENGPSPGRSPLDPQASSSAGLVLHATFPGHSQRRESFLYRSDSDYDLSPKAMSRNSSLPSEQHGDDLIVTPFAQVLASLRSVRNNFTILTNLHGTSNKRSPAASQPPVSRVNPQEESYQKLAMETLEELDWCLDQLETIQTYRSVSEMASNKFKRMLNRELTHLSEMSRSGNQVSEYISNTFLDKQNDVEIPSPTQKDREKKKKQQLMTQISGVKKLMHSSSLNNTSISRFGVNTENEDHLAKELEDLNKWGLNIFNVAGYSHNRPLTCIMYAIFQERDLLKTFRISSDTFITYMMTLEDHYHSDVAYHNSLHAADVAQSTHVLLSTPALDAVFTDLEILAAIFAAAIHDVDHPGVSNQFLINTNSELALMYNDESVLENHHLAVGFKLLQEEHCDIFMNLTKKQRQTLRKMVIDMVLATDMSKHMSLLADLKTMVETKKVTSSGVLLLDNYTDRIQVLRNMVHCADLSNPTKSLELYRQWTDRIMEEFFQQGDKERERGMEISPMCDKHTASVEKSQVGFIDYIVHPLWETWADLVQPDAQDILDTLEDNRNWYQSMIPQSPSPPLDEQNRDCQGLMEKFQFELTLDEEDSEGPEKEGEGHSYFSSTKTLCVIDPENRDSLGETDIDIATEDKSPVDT
In short: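 HEK293 ACTOne cells with CNG channel (1000/well), endogenous PDE4; membrane potential dye, compounds up to 22.9 uM final. Fluorescence Ex 535/Em 590; RO 20-1724 (100 uM final) as reference.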

[9] = biological target: Cytochrome P450 3A4 (Homo sapiens) (UniProt P08684); assay: qHTS Assay for Inhibitors and Substrates of Cytochrome P450 3A4 (AID 884; active = well fitted curve in the direction sought with a large enough effect; an effect the other way counts as inactive or inconclusive; note: potency is the fitted concentration of half-maximal effect; nearly all actives have a fitted effect of over 50% in size); settings: recombinant CYP3A4, Luciferin-PPXE luminescence; series mostly up to 57.1 µM
Sequence of Cytochrome P450 3A4 (Homo sapiens) (P08684 whole entry, looked up): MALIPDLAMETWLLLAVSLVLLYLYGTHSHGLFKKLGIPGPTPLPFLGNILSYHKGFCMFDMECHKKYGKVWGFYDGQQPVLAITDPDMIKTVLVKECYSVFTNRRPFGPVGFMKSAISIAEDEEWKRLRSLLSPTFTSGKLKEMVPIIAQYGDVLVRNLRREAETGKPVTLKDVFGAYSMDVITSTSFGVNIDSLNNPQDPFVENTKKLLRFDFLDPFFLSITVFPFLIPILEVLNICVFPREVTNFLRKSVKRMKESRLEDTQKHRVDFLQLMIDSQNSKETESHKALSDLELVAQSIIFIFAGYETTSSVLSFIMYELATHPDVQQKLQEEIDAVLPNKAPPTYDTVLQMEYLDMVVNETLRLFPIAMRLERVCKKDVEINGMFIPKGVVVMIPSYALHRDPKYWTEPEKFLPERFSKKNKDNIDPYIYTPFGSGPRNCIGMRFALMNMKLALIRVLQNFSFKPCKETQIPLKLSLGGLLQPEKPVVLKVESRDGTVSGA
In short: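 Luminescent readout of luciferin produced by CYP3A4 (20 nM) dealkylation of Luciferin-PPXE, 25 uM (its KM). NADPH-driven reaction ran 60 min at RT after 10 min compound preincubation; data scaled to 57 uM ketoconazole as 100% inhibition.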

[10] = biological target: Cytochrome P450 3A4 (Homo sapiens) (UniProt P08684); assay: qHTS Assay for Activators of Cytochrome P450 3A4 (AID 885; active = well fitted curve in the direction sought with a large enough effect; an effect the other way counts as inactive or inconclusive; note: nearly all actives have a fitted effect of over 65% in size); settings: recombinant CYP3A4, Luciferin-PPXE luminescence, 60 min; series mostly up to 11.4 µM
In short: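 Human CYP3A4 dealkylates Luciferin-PPXE to luciferin, which luciferase detection converts to light. Substrate was at its KM (25uM), buffer 200mM KPO4, reaction 60 min at RT.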

[11] = biological target: Cytochrome P450 2C19 (Homo sapiens) (UniProt P33261); assay: qHTS Assay for Inhibitors and Substrates of Cytochrome P450 2C19 (AID 899; active = well fitted curve in the direction sought with a large enough effect; an effect the other way counts as inactive or inconclusive; note: nearly all actives have a fitted effect of over 60% in size; note: potency is the fitted concentration of half-maximal effect; for activity, negative = inhibition: % is set by controls: 0 for no effect and ±100 for the full control effect); settings: recombinant CYP2C19, luciferin-H EGE luminescence; series mostly up to 11.4 µM
Sequence of Cytochrome P450 2C19 (Homo sapiens) (P33261 whole entry, looked up): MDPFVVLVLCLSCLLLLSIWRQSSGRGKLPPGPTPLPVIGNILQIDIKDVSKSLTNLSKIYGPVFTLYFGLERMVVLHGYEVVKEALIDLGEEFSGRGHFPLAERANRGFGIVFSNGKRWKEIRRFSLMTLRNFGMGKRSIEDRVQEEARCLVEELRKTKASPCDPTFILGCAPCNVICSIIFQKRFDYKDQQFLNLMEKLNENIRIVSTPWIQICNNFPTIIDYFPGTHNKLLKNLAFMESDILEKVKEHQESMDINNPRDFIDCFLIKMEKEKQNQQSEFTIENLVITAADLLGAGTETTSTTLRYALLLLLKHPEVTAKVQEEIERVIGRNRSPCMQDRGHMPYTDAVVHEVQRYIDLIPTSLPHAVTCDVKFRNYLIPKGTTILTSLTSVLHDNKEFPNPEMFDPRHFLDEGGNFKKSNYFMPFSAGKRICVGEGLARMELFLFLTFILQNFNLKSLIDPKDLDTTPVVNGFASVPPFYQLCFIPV
In short: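 Reactions contain 5nM enzyme, 10uM Luciferin-H EGE (KM) and 50mM KPO4; compound preincubates 10 min at 37C, NADPH regeneration starts turnover for 60 min. Luminescence after detection reagent gives activity.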

[12] = biological target: Cytochrome P450 2C9 (Homo sapiens) (UniProt P11712); assay: qHTS Assay for Inhibitors and Substrates of Cytochrome P450 2C9 (AID 883; active = well fitted curve in the direction sought with a large enough effect; an effect the other way counts as inactive or inconclusive; note: potency is the fitted concentration of half-maximal effect; nearly all actives have a fitted effect of over 60% in size); settings: recombinant CYP2C9, luciferin-H luminescence, 60 min; series mostly up to 11.4 µM
Sequence of Cytochrome P450 2C9 (Homo sapiens) (P11712 whole entry, looked up): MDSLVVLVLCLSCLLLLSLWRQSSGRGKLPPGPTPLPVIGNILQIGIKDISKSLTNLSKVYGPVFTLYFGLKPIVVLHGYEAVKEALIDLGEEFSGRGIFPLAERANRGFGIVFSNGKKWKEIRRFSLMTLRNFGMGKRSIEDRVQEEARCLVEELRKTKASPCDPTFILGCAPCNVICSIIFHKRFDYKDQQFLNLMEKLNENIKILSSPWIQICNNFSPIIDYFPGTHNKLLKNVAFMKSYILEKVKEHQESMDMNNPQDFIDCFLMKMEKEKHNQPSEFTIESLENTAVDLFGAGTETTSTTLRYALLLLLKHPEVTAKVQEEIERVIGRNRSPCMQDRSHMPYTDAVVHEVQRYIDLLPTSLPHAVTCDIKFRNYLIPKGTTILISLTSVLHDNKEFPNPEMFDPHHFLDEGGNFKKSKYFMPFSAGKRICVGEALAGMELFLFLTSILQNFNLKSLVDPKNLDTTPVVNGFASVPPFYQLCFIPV
In short: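 Turnover of Luciferin-H (100uM, KM) by 10nM human CYP2C9 was measured over 60 min at 37C with NADPH regeneration; inhibitors and some substrates reduce luminescence. Data normalized to sulphaphenazole 57uM.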

[13] = qHTS Assay for Identification of Small Molecule Agonists for Hypoxia Response Element Signaling Pathway (AID 914; active = well fitted activation curve with a large enough effect in the signal ratio, with a control signal flat, not every such curve was filed as active; the % refers to the signal ratio; note: % of control where 0% means no effect); settings: ME-180 HRE-bla reporter, beta-lactamase ratio, CoCl2, 17 h; activation: stronger effect = higher value
In short: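 ME-180 cells carrying an HRE-driven beta-lactamase reporter were treated with compounds in a titration series plus an EC50 level of CoCl2 for 17 h at 37 degrees Celsius; CCF4 readout as the 460nm/530nm ratio gave AC50 values.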

[14] = biological target: Cytochrome P450 2D6 (Homo sapiens) (UniProt P10635); assay: qHTS Assay for Inhibitors and Substrates of Cytochrome P450 2D6 (AID 891; active = well fitted curve in the direction sought with a large enough effect; an effect the other way counts as inactive or inconclusive; note: potency is the fitted concentration of half-maximal effect; nearly all actives have a fitted effect of over 60% in size); settings: recombinant CYP2D6, luciferin-ME EGE luminescence; series mostly up to 11.4 µM
Sequence of Cytochrome P450 2D6 (Homo sapiens) (P10635 whole entry, looked up): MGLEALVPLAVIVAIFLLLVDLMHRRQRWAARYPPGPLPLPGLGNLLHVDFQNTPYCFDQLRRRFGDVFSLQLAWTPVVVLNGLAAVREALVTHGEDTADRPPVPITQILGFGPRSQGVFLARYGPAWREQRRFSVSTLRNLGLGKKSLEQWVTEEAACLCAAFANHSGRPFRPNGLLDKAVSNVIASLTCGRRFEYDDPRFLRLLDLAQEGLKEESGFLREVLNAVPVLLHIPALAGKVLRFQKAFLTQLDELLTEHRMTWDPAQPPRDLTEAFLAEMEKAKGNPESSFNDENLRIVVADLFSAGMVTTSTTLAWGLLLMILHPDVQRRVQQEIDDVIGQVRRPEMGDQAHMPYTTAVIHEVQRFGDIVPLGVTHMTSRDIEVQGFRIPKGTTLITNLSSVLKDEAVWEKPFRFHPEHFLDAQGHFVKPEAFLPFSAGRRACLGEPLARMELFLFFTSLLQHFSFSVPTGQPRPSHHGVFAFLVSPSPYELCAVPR
In short: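 Luminescent read-out of luciferin formed by 5 nM human CYP2D6 demethylating 30 uM Luciferin-ME EGE (Km level) over 60 min at room temperature after NADPH regeneration addition. Data normalized to full inhibition by 1.43 uM quinidine.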

Row | Structure (SMILES) | Potency [1] | Potency [2] | activity change, negative = inhibition [3] | activity, negative = inhibition [4] | Potency [5] | Potency [6] | Potency [7] | Potency [8] | Potency [9] | Potency [10] | Potency [11] | Potency [12] | activity change, negative = inhibition [2] | activation [13] | Potency [14]
1 | COc1ccc2c(c1)Cc1cc(N=[N+]([O-])c3ccc4c(c3)Cc3cc(OC)ccc3-4)ccc1-2 | > 11.4 µM | 1.58 µM (active) | -17.3% | -1.13% | > 46 µM | > 9.22 µM | inactive | inactive | 5.01 µM (active) | inactive |  |  |  |  | 
2 | O=C(CCCc1ccccn1)c1ccccc1 | > 11.4 µM | 5.01 µM (active) | 1.79% | 2.46% | > 46 µM |  | inactive | inactive |  |  |  |  |  |  | 
3 | N#C[C@@H](N=Nc1ccccc1C(=O)O)C(N)=O | > 11.4 µM | inactive | -8.71% | -29.4% | > 46 µM | > 9.22 µM | inactive | inactive |  |  | inactive |  |  |  | 
4 | CC(=NC1CCCCC1)c1ccccc1O | > 11.4 µM | inactive | 16.7% | 11% | > 46 µM | > 9.22 µM | inactive | inactive |  |  |  |  |  |  | 
5 | N#Cc1c(NC(=O)C(F)(F)F)sc2c3c(=O)c4ccccc4c(=O)c=3oc3ccccc3c12 | > 11.4 µM | 1 µM (active) | 13.7% | 0.0272% | > 46 µM | > 9.22 µM | inactive |  |  | inactive | 0.501 µM (active) | 0.0501 µM (active) |  |  | 
6 | Cc1ccc(N=Nc2c(O)c3ccccc3[nH]c2=O)c(S(=O)(=O)N(C)C)c1 | > 11.4 µM |  | 2.83% | 3.87% | > 46 µM | > 9.22 µM | inactive | inactive |  |  |  |  | -14.6% [at 2.29 µM] |  | 
7 | Cc1c(S(=O)(=O)O)ccc(N=Nc2c(O)c(C(=O)O)cc3ccccc23)c1Cl | > 11.4 µM | 5.01 µM (active) | -10.7% | -10.2% | > 46 µM | > 9.22 µM | inactive | inactive |  |  |  |  |  | -17.8% | 
8 | NCCc1nc(-c2nc(C(=O)O)cs2)cs1 | > 11.4 µM | inactive | -25.9% | -10% | > 46 µM | > 9.22 µM | inactive | inactive |  |  |  |  |  |  | 
9 | CC1(C)O[C@@H]2O[C@H]([C@@H]3COC(C)(C)O3)[C@H](N)[C@H]2O1 | > 11.4 µM |  | 10.1% | 5.21% | > 46 µM | > 9.22 µM | inactive | inactive |  |  |  |  | 8.7% [at 2.29 µM] |  | 
10 | CC(C)[C@H](Sc1nc(N)nc2nc[nH]c12)C(=O)O | > 11.4 µM | 0.316 µM (active) | 9.06% | 14.2% | > 46 µM | > 9.22 µM | inactive | inactive |  |  |  |  |  |  | 
11 | OC[C@@H]1O[C@@H](N2CCN([C@@H]3O[C@@H](CO)[C@@H](O)[C@H](O)[C@H]3O)CC2)[C@@H](O)[C@H](O)[C@H]1O | > 11.4 µM |  | -2.18% | -5.46% | > 46 µM | > 9.22 µM | inactive | inactive |  |  |  |  | -9.7% [at 2.29 µM] |  | 
12 | O=C1c2ccccc2C(=O)N1C[C@]1(C(=O)O)NCCS1(=O)=O | > 11.4 µM |  | 7.39% | -1.43% | > 46 µM | > 9.22 µM | inactive | inactive |  |  |  |  | -5.5% [at 2.29 µM] |  | 
13 | CC(CC(=O)O)(CC(=O)O)c1ccccc1 | > 11.4 µM | inactive | 4.46% | 7.69% | > 46 µM | > 9.22 µM | inactive | inactive |  |  | inactive |  |  |  | 
14 | C[C@@H]1CCCN(C[C@@H](O)CN2CCCc3ccccc32)C1 | > 11.4 µM | inactive | -7.43% | 11.4% | > 46 µM | > 9.22 µM | inactive | inactive |  |  |  |  |  |  | 
15 | NC(N)=N/N=C(/c1ccccc1)c1ccc(O)cc1O | > 11.4 µM | 3.16 µM (active) | 5.67% | 6.43% | > 46 µM | > 9.22 µM | inactive | inactive |  | inactive |  |  |  |  | 1.26 µM (active)
16 | c1ccc2cc(NCNc3ccc4ccccc4c3)ccc2c1 | > 11.4 µM | 0.631 µM (active) | -15.6% | -2.06% | > 46 µM | > 9.22 µM | inactive | inactive |  | inactive | 2.51 µM (active) | 3.98 µM (active) |  |  | 
